The supplement of paper PMC10646978
± gives the standard deviation.

Assays:
Conditions in all cases: modulator concentration 10 µM
[1] = test system: RAW-Dual (murine macrophage reporter line); assay: NF-kB reporter (SEAP) activity fold change vs agonist alone; higher = enhanced NF-kB activity
In short: (§1)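 Compound reached 10 μM final in each well by pin transfer, onto RAW-Dual murine macrophage reporter cells seeded at 50 000 per well in 384-well plates. After 1 hour at 37 °C, the cells were stimulated overnight with a PRR agonist. SEAP in the supernatant was read with QUANTI-Blue at 620 nm absorbance for NF-κB, and Lucia luciferase was read with QUANTI-Luc luminescence for IRF. Each signal was turned into fold change against the mean agonist-only control on the same plate, and two replicate plates were averaged with propagated errors.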

[2] = test system: RAW-Dual (murine macrophage reporter line); assay: IRF reporter (Lucia luciferase) activity fold change vs agonist alone; higher = enhanced IRF activity
In short: as §1

[3] = test system: RAW-Dual (murine macrophage reporter line); assay: viability score (confluency relative to resting cells, overnight) (fraction); higher = more viable, active = viable (0.7 or more)
In short: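 A compound met the cutoff when both of two confluency masks exceeded 70% of resting cells. Those masks were made with IncuCyte software from IncuCyte images of RAW-Dual macrophages treated overnight at 10 μM final. This is the basis of the viability score, which is confluency relative to resting cells.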

[4] = agonist: CpG ODN 1826 0.5 ug/mL

| Structure (SMILES) | NF-kB reporter [1, 4] | NF-kB reporter ([1]; agonist: LPS 0.1 ug/mL) | NF-kB reporter ([1]; agonist: MPLA […]) | IRF reporter ([2]; agonist: 3'3'-cGAMP 10 ug/mL) | IRF reporter ([2]; agonist: LPS 0.1 ug/mL) | IRF reporter ([2]; agonist: MPLA […]) | viability score [3] |
| --- | --- | --- | --- | --- | --- | --- | --- |
| CN(C)CCC=C1c2ccccc2CCc2ccccc21.Cl | 0.903 ± 0.19 | 1.26 ± 0.48 | 1.21 ± 0.17 | 0.423 ± 0.017 | 1.31 ± 0.44 | 1.12 ± 0.084 | 0.412 (inactive) |
| CC#C[C@]1(O)CC[C@H]2[C@@H]3CCC4=CC(=O)CCC4=C3[C@@H](c3ccc(N(C)C)cc3)C[C@@]21C | 0.955 ± 0.093 | 0.722 ± 0.15 | 1.39 ± 0.15 | 0.863 ± 0.048 | 0.868 ± 0.033 | 1.05 ± 0.31 | 1 (active) |
| CN(C)CCC(c1ccc(Cl)cc1)c1ccccn1.O=C(O)/C=C\C(=O)O (configuration not stated) | 1.02 ± 0.14 | 1.08 ± 0.23 | 1.1 ± 0.13 | 0.799 ± 0.042 | 1.23 ± 0.14 | 1.11 ± 0.085 | 0.995 (active) |
| O=c1cc(-c2ccc(O)cc2)oc2cc(OC3OC(CO)C(O)C(O)C3O)cc(O)c12 (configuration not stated) | 1.14 ± 0.11 | 1.06 ± 0.072 | 1.05 ± 0.022 | 0.911 ± 0.094 | 0.966 ± 0.05 | 1.01 ± 0.086 | 0.998 (active) |
| O=C(Nc1cc(N2CCN(Cc3ccccc3)CC2)ncn1)c1ccc2ccccc2n1 | 0.528 ± 0.04 | 0.984 ± 0.077 | 0.846 ± 0.036 | 0.94 ± 0.049 | 1.07 ± 0.067 | 1.24 ± 0.23 | 1.01 (active) |
| Fc1ccc(CN2CCc3c([nH]c4ccccc34)C2)c(F)c1 | 0.636 ± 0.051 | 0.378 ± 0.05 | 0.62 ± 0.082 | 0.909 ± 0.029 | 1.32 ± 0.2 | 1.21 ± 0.16 | 0.212 (inactive) |
| Cc1ccc(-c2cc(C(F)(F)F)nn2-c2ccc(S(N)(=O)=O)cc2)cc1 | 0.337 ± 0.026 | 0.481 ± 0.03 | 0.59 ± 0.078 | 1.1 ± 0.091 | 0.848 ± 0.052 | 0.984 ± 0.087 | 0.183 (inactive) |
| O=Cc1cn(CCOc2ccc(Cl)cc2)c2ccccc12 | 1.45 ± 0.12 | 0.883 ± 0.07 | 1.62 ± 0.06 | 0.685 ± 0.057 | 0.773 ± 0.081 | 0.613 ± 0.12 | 0.93 (active) |
| COC(=O)C1=CN(CC2CCCO2)C=C(C(=O)OC)C1c1ccsc1 (configuration not stated) | 0.898 ± 0.087 | 0.845 ± 0.057 | 1.12 ± 0.13 | 0.895 ± 0.041 | 1.41 ± 0.082 | 1.43 ± 0.18 | 1.01 (active) |
| O=C(C=Cc1ccc(Br)cc1)c1c(-c2ccccc2)c2cc(Cl)ccc2[nH]c1=O | 0.876 ± 0.068 | 0.792 ± 0.055 | 1.03 ± 0.099 | 0.858 ± 0.039 | 1.4 ± 0.09 | 1.5 ± 0.16 | 0.997 (active) |
| Cc1cccc(C(=O)Nc2cccc([N+](=O)[O-])c2C)c1 | 1.1 ± 0.067 | 1 ± 0.062 | 0.86 ± 0.095 | 0.964 ± 0.04 | 1.33 ± 0.15 | 1.12 ± 0.099 | 0.992 (active) |
| CCC(C)(C)C(=O)Nc1ccc(C(C)=O)cc1 | 0.962 ± 0.076 | 1.03 ± 0.068 | 0.953 ± 0.045 | 0.909 ± 0.13 | 1.02 ± 0.14 | 1.11 ± 0.22 | 1 (active) |
| Cn1c(=O)c2c(ncn2CC(=O)O)n(C)c1=O [Prestw-1507] | 0.918 ± 0.25 | 1.19 ± 0.12 | 1.04 ± 0.086 | 0.945 ± 0.053 | 0.96 ± 0.099 | 1.17 ± 0.15 | 0.992 (active) |
| COc1ccc(C=NNC(=O)c2ccc(CN3CCOCC3)cc2)cc1[N+](=O)[O-] | 1.01 ± 0.085 | 1.06 ± 0.089 | 0.961 ± 0.067 | 1.04 ± 0.039 | 1.47 ± 0.14 | 1.28 ± 0.11 | 0.988 (active) |
| CN(C)CCN(Cc1ccccc1)c1ccccn1.Cl | 0.731 ± 0.19 | 0.911 ± 0.052 | 0.927 ± 0.064 | 0.811 ± 0.074 | 0.954 ± 0.22 | 0.854 ± 0.081 | 1.01 (active) |
| CN(C)C1C(O)=C(C(N)=O)C(=O)C2(O)C(O)=C3C(=O)c4c(O)ccc(Cl)c4C(O)C3CC12.Cl (configuration not stated) | 1.37 ± 0.35 | 1.1 ± 0.067 | 1.01 ± 0.067 | 0.894 ± 0.038 | 1.19 ± 0.14 | 1.08 ± 0.15 | 0.991 (active) |
| Cc1cccc(C)c1N(CC(=O)Nc1ccc(-c2ncon2)cc1)C(=O)C1CCS(=O)(=O)CC1 | 1.06 ± 0.083 | 0.939 ± 0.075 | 1.05 ± 0.024 | 0.976 ± 0.098 | 0.997 ± 0.13 | 0.982 ± 0.086 | 0.999 (active) |
| CNC(=O)[C@@H](NC(=O)[C@H](CC(C)C)[C@H](O)C(=O)NO)C(C)(C)C | 1.29 ± 0.097 | 1.15 ± 0.13 | 0.996 ± 0.021 | 0.868 ± 0.048 | 0.983 ± 0.11 | 1 ± 0.13 | 1.01 (active) |
| N[C@@H](CC(=O)N1CCn2c(nnc2C(F)(F)F)C1)Cc1cc(F)c(F)cc1F | 0.793 ± 0.19 | 0.989 ± 0.063 | 0.905 ± 0.058 | 0.908 ± 0.044 | 1.05 ± 0.12 | 1.1 ± 0.16 | 0.998 (active) |
| CC12CC3(C)CC(C)(C1)CC(C(=O)NC(C)(C)CO)(C2)C3 | 0.866 ± 0.067 | 0.867 ± 0.097 | 0.879 ± 0.09 | 0.996 ± 0.067 | 1.42 ± 0.096 | 1.52 ± 0.16 | 1 (active) |
| COc1ccc(C)c2sc(NC(=O)c3ccco3)nc12 | 1.18 ± 0.089 | 0.847 ± 0.068 | 1.11 ± 0.031 | 0.863 ± 0.078 | 0.845 ± 0.061 | 0.882 ± 0.073 | 0.971 (active) |
| O=S(=O)(Nc1nc2ccccc2nc1Nc1ccc2c(c1)OCCO2)c1cccs1 | 0.985 ± 0.078 | 1.02 ± 0.065 | 1.13 ± 0.1 | 0.85 ± 0.028 | 1.29 ± 0.2 | 1.05 ± 0.098 | 0.99 (active) |
| CC12CCC(CC1)C(C)(C)O2 | 1.17 ± 0.28 | 1.05 ± 0.14 | 0.968 ± 0.074 | 0.956 ± 0.033 | 1.21 ± 0.15 | 1.15 ± 0.12 | 0.994 (active) |
| CC(C)(Oc1ccc(Cl)cc1)C(=O)Nc1cnoc1 | 1.05 ± 0.097 | 1.09 ± 0.082 | 1.08 ± 0.098 | 0.982 ± 0.037 | 1.03 ± 0.063 | 1.04 ± 0.17 | 0.979 (active) |
| O=C(NCCc1nc(C2CC2)cc(C(F)(F)F)n1)c1c(F)cccc1Cl | 1.01 ± 0.079 | 1.11 ± 0.087 | 0.943 ± 0.11 | 1.01 ± 0.053 | 1.13 ± 0.086 | 1.07 ± 0.12 | 1 (active) |
| O=C(CCn1cnc2ccccc2c1=O)NCC1CCCN1c1ccccc1 (configuration not stated) | 1.05 ± 0.054 | 1 ± 0.086 | 0.987 ± 0.046 | 0.983 ± 0.053 | 1.3 ± 0.086 | 1.2 ± 0.14 | 0.995 (active) |
